Sampled rows, rich in hits. Any-hit rate of the full collection: about 1.7%.
PLK1 inh: inhibitors of human PLK1 kinase. P53350. recombinant PLK1 kinase, TR-FRET peptide phosphorylation. inhibition, % at 10 µM. hit rate 0.53% among 97,000;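 active means inhibition of 50% or more in the single-concentration screen; inactive means inhibition below 50%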;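 further: 0% = DMSO max control and 100% = H-89 dihydrochloride min control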
EphB4 antag: blocks human EphB4 binding to ephrin-B2; hit rate 0.15% among 97,000; inhibition, % at 7 µM; AID 720; EphB4 LBD / TNYL-RAW-Alexa532 peptide, fluorescence polarization;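 active means inhibition above the screen-wide mean inhibition plus 3 SD, cut at about 15% in these data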;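 further: 0% = DMSO wells and 100% = excess unlabeled TNYL-RAW peptide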
PTPN22 inh 2: LYP (human) phosphatase inhibition | Q9Y2R2 | recombinant LYP catalytic domain, DiFMUP fluorescence | inhibition, % at 2 µM | hit rate 0.21% among 96,000 | AID 640;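 active means inhibition at 2 µM at or above a set limit, the screen mean plus 3 SD, cut at about 24% in these data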;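 further: 0% = DMSO with enzyme and 100% = enzyme fully blocked by orthovanadate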
LYP act: activators of human LYP (PTPN22) phosphatase; Q9Y2R2; recombinant LYP, DiFMUP fluorescence; 0 = plate median, 100 = signal doubled; activation, % at 2 µM; hit rate 0.11% among 96,000; AID 697;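 active means activation at 2 µM above a set limit, the mean plus 5 SD, cut at about 37% in these data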
FAK blocker: FAK (human) kinase inhibition. Q05397. biochemical FAK kinase activity assay. hit rate 0.84% among 97,000. inhibition, %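 (tested at 7 µM)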; in the data active means inhibition above about 19%;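 further: 0% = DMSO and 100% = reference compound high control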
PLK1 PBD inh: inhibitors of human Plk1 polo box domain binding. inhibition, %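 (tested at about 20 µM)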. AID 693. Plk1 PBD phosphopeptide binding, fluorescence polarization. hit rate 0.13% among 97,000; in the data active means inhibition above about 34%, passing the limit was not always enough
PBD redox DR: counter-screen for Plk1 PBD inhibitors: redox cycling H2O2 generation | shares compounds with PLK1 PBD inh | DTT | EC50, µM | 120 tested, under 10 active; call rule not given here
The depositor's hits bear a star; . = not tested or not shown.

SMILES	PLK1 inh	EphB4 antag	PTPN22 inh 2	LYP act	FAK blocker	PLK1 PBD inh	PBD redox DR
O=C(CSc1nnnn1-c1ccccc1)N1CCc2ccccc2C1	-10.2	-0.5	-1.6	-2.1	1.6	-11.9	.
NC(=O)C1(N2CCCCC2)CCN(C(=O)NC2CCCCC2)CC1	-3.5	7.6	1.6	-2.6	-1.8	51.9*	>50
CC(C)=CC(=O)NCCc1ccccc1	-4.7	-10.9	-17.8	18.3	0.3	51.4*	>50
Cc1cccc2[nH]c3c(N4CCN(C(=O)c5ccco5)CC4)ncnc3c12	0.9	-4.8	7.3	-4.8	2.4	51.3*	>50
COc1ccc(N(C)C2=NS(=O)(=O)c3ccccc32)cc1	5.5	-2.4	5.9	-3.8	-3.6	54.0*	>50
COc1ccc(NCCNc2ccc(OC)cc2)cc1	-8.2	0.1	-7.5	5.1	-2.6	-10.5	.
C/C(=C\C(=O)Nc1cc(C)on1)c1ccccc1	-8.2	5.3	-6.3	6.8	-0.7	39.9*	>50
Cc1nn(C(C)C(=O)N2CCCCC2)c(=O)c2c1sc1ccccc12 (centres undefined)	-9.3	-5.0	5.3	-5.0	-0.2	43.3*	>50
CCOc1ccccc1N1CCN(C2=C(NS(=O)(=O)c3cccs3)C(=O)c3ccccc3C2=O)CC1	6.6	-1.9	6.6	-5.6	-1.4	58.7*	>50
O=C(CN1C(=O)COc2ccccc21)NCc1ccc(C(=O)O)cc1	5.3	-4.3	-19.8	17.0	-1.8	50.5*	>50
O=C1c2ccccc2C(Nc2ccc3c(c2)OCCO3)N1Cc1ccc2c(c1)OCO2 (centres undefined)	-11.6	-4.8	-14.3	13.1	2.9	24.2	.
Cc1ccc(Cl)cc1N1CCN(S(=O)(=O)c2ccc3c(c2)oc(=O)n3C)CC1	-8.7	-11.2	-9.0	6.5	-0.8	38.9*	>50
COC(=O)C1C2C=CC3(CN(c4cccc(C)c4)C(=O)C13)O2 (centres undefined)	-5.2	4.5	9.5	-10.4	2.0	7.7	.
COc1ccccc1C1SCCN1S(=O)(=O)c1cccc(C(F)(F)F)c1 (centres undefined)	-6.1	-12.0	-8.2	7.1	-0.7	51.2*	>50
COC(=O)c1ccccc1NC1=C/C(=N\S(=O)(=O)c2cccs2)c2ccccc2C1=O	6.6	-0.8	1.9	-1.0	13.6	56.1*	>50
O=C1CCN2C=Nc3cccc4ccc1c2c34	-19.6	-3.6	1.1	-1.7	18.5	51.5*	>50
Cc1c(Cc2c(Cl)cccc2Cl)c(=O)ccn1C(C)c1ccccc1 (centres undefined)	-6.2	5.0	-2.2	4.7	-4.9	-35.6	.
CS(=O)(=O)N1CCN(C/C=C/c2ccccc2)CC1	7.9	-2.6	-8.0	8.5	-2.5	46.5*	>50
CC(C)OCCCNC(=O)c1ccc(NC(=O)C2CCCO2)cc1 (centres undefined)	-7.2	-8.1	3.9	-6.3	-3.0	34.9*	>50
Cc1ccc(-n2nnc3c(=O)n(CC(=O)N4CCCC4)cnc32)cc1	-3.9	-3.1	-0.6	1.2	3.8	-3.0	.
CCc1ccc(NC(=O)CCNS(=O)(=O)c2cccc3nsnc23)cc1	5.3	-1.9	-15.1	14.5	-0.4	-19.9	.
CCC1CC2CC(NC(C)=O)C1C2 (centres undefined)	-12.4	-1.8	-13.6	9.7	0.9	-1.3	.
COc1ccc(-c2nc(CSCC(=O)NC3CCCc4ccccc43)c(C)o2)cc1OC (centres undefined)	-16.2	2.8	-1.0	4.5	-1.6	-9.6	.
COc1cc2[nH]c(=S)n(NC(=O)CC(C)C)c(=O)c2cc1OC	-12.0	4.0	-8.3	7.8	0.2	-1.5	.
CCc1nc2cc(Cl)c(Cl)cc2[nH]1	1.9	9.6	10.4	-7.0	1.0	49.8*	>50
SMILES	PLK1 inh	EphB4 antag	PTPN22 inh 2	LYP act	FAK blocker	PLK1 PBD inh	PBD redox DR
CCOCCCNC(=O)CCCOc1ccccc1	-8.1	3.2	3.9	-5.3	-1.2	42.7*	>50
COC1CCCCC1NS(=O)(=O)c1ccccc1 (centres undefined)	-12.4	-0.3	8.2	-4.4	-1.4	4.9	.
Cc1ccc(OCC(=O)Nc2ccc(N3CCOCC3)cc2)cc1	-8.1	-4.2	-6.1	2.6	3.9	39.2*	>50
CCc1c(C)nc(SCC(N)=O)c(C#N)c1C	-3.0	-3.1	3.8	-1.6	2.8	22.4	.
CCOC(=O)Cc1csc(NC(=O)CSc2nnc(-c3ccc(F)cc3)o2)n1	5.3	-4.3	-0.6	-0.2	2.7	40.4*	>50
CCCn1c(=N)n(CCOCCOCCn2c(=N)n(CCC)c3ccccc32)c2ccccc21	18.9	8.6	7.1	-5.6	-0.4	-5.0	.

Assay outcomes from PubChem BioAssay.
